Shown are actives, neighbours in structure and some others; about 1.3% of the full set was active somewhere.
NPR2 activator = human GC-B receptor activators, primary screen, HEK293 GC-B cells, cGMP TR-FRET, EC30 CNP | Atrial natriuretic peptide receptor 2 (Homo sapiens), P20594 | 0% at EC30 CNP, 100% saturating CNP | activation, % at 10 µM | 0.11% of 370,000 active | AID 1920062, 2024;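 active = activation at 10 µM reaching about 35% in either raw or pattern-adjusted values, limit read from the data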
Target sequence (P20594 whole entry, looked up): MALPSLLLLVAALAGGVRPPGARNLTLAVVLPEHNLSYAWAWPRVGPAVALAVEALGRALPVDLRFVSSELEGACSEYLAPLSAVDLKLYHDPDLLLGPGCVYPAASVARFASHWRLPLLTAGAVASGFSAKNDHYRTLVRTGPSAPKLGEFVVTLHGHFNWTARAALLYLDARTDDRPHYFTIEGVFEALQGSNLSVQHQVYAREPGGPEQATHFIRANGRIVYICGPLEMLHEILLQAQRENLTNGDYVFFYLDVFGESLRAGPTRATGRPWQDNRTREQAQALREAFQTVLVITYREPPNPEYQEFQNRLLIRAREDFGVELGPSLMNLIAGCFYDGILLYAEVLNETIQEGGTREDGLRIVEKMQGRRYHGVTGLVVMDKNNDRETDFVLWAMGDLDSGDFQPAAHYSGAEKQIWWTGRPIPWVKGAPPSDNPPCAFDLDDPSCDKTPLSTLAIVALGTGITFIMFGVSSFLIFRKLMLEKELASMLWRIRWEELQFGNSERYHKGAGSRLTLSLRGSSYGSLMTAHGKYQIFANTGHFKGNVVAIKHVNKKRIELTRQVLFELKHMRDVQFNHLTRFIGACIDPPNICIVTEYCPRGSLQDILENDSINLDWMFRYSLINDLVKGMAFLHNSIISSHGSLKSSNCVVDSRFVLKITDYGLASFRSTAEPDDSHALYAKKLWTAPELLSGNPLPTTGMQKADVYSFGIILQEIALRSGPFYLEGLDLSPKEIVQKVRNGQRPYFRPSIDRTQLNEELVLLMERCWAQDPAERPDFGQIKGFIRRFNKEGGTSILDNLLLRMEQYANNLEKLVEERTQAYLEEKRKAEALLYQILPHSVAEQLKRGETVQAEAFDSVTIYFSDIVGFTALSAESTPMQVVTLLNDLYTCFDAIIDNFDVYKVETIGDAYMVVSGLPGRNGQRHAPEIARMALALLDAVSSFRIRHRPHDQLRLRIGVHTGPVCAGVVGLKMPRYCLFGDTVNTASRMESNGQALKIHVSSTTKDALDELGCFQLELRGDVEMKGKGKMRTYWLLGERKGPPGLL
GC-A act = GC-A stimulated cGMP production enhancers – HEK293 GC-A cells, cGMP TR-FRET, EC30 ANP, primary screen | Atrial natriuretic peptide receptor 1 (Homo sapiens), P16066 | 0% at EC30 ANP, 100% saturating ANP | activation, % at 10 µM | 0.14% of 370,000 active; in the data active = activation above about 40%
ADAM10 inh = human ADAM10 inhibitors, primary screen, biochemical, QFRET, HTS; recombinant ADAM10, EDANS/DABCYL FRET peptide cleavage, 3 h; inhibition, % at 7 µM; 0.62% of 370,000 active; AID 720582, 2013;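 active = inhibition above a per-campaign cutoff equal to the mean of compounds falling between control-based bounds plus 3 SD, cut at about 20% in these data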;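 also: 0% = DMSO wells while the 100% control is not disclosed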
ADAM17 inh = ADAM17 inhibitors, primary screen, biochemical, QFRET; inhibition, % at 6.95 µM; recombinant ADAM17, EDANS/DABCYL FRET peptide cleavage; 0.83% of 370,000 active; Disintegrin and metalloproteinase domain-containing protein 17 (Homo sapiens), P78536;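 active = inhibition above the mean of compounds lying between control limits plus 3 SD, set per campaign, cut at about 8.5% in these data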;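 also: 0% = DMSO-only wells as the low control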
ADAM10 confirm = human ADAM10 inhibitors, confirmation, biochemical, QFRET, triplicate; inhibition, % at 6.95 µM; ADAM10 QFRET peptide cleavage, EDANS fluorescence; 1% of 2,100 active; shares compounds with ADAM10 inh;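 active = inhibition above about 20% chosen separately for each screening run, limit read from the data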;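 also: 0% = DMSO wells and 100% = marimastat wells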
ADAM17 counter = ADAM17 inhibitors, counter-screen for ADAM10 exosite inhibitor project, biochemical, QFRET, high throughput; shares compounds with ADAM10 inh; ADAM17 QFRET peptide cleavage, EDANS fluorescence; inhibition, % at 6.95 µM; 0.5% of 2,100 active;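 active = mean triplicate inhibition above the solvent-only control wells' mean plus 3 SD, cut at about 12% in these data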;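 also: 0% = DMSO wells and 100% = marimastat wells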
* = called active by the depositor; . = no result shown.

SMILES	NPR2 activator	GC-A act	ADAM10 inh	ADAM17 inh	ADAM10 confirm	ADAM17 counter
CCc1ccc(C(=O)NNC(=O)CN2C(=O)NC3(CCCC3)C2=O)cc1	-2	0	-4	-2	.	.
Cc1cc(C)cc(C(O)c2ncc(-c3cccc(F)c3)[nH]2)c1 (centres undefined)	11	0	4	0	.	.
COc1ccc(Oc2c(Cl)cnn(-c3ccc(C(C)C)c(C)c3)c2=O)cc1	19	1	1	-1	.	.
O=C(Nc1ccc(OCC(F)(F)C(F)F)c(C(F)(F)F)c1)c1ccccc1	2	4	24*	7	3	0
Cc1ccc(-c2n[nH]c(=S)n2/N=C/C=C\c2ccccc2[N+](=O)[O-])cc1	-2	3	29*	8	1	0
O=C(NCCNc1ccc([N+](=O)[O-])cc1C(F)(F)F)c1cccc(F)c1	-10	-7	20*	-2	1	0
COC(=O)[C@@]12C[C@@H](CC(=O)NCc3ccccc3)C(=O)N(Cc3ccc4c(c3)OCO4)C1=CCC(C)(C)C2	5	-3	11	4	.	.
COC(=O)N1CCCCC1c1cc(C(=O)Nc2ccc(OC)cc2C)no1 (centres undefined)	-5	3	-10	-3	.	.
CCOC(=O)[C@H]1[C@H]2COc3ccc(Br)cc3[C@H]2N2C(=O)CN(Cc3ccc(C)cc3)C(=O)[C@@]12C	-9	-15	20*	5	1	1
CC(=O)N1c2ccc(S(=O)(=O)N3CCC(C(=O)Nc4cccc(F)c4)CC3)cc2CC1C (centres undefined)	0	4	-4	-1	.	.
O=C(N/C(=C/c1cccc([N+](=O)[O-])c1)C(=O)N1CCCCC1)c1ccco1	0	3	-8	-4	.	.
CCCCOc1ccc(C(=O)NC2CCCCN(CC)C2=O)cc1 (centres undefined)	0	4	-1	-1	.	.
Nc1ccc2c(c1)Nc1ccccc1CC2	-1	-1	24*	4	0	1
Cc1ccc(NC(=S)N2CCN(c3ccccn3)CC2)cc1C	2	3	21*	3	1	1
COc1ccc(OCC(=O)NNC(=O)c2ccc3c(=O)n4c(nc3c2)CCC4)cc1	0	1	71*	-1	2	0
O=S(=O)(c1ccc(Br)cc1F)N1CC[C@H](O)C1	-3	2	-14	-8	.	.
COc1ccc(C(C(=O)NC2CCCC2)N(C(=O)CNC(=O)c2ccco2)c2cccnc2)cc1 (centres undefined)	-1	2	-6	-5	.	.
C[C@H]1C(=O)[C@]23C[C@H]1CC[C@H]2[C@]1(C)[C@@H](O)CC[C@@](C)(C(=O)O)[C@H]1C[C@@H]3O	2	2	-2	-3	.	.
O=C(O)c1cccc(-c2csc(C(O)(c3ccccc3)C(F)(F)F)n2)c1 (centres undefined)	3	2	-8	-1	.	.
CCCn1c(C(CO)Nc2nc(-c3cccc(Br)c3)cs2)nc2ccccc21 (centres undefined)	0	-7	22*	9	10	3
C[C@H]1CN([C@@H](C)CO)C(=O)c2cccc(NC(=O)Nc3ccc(C(F)(F)F)cc3)c2O[C@@H]1CN(C)S(=O)(=O)c1ccccc1	4	-1	40*	21*	3	2
O=C(COc1ccc(Cl)cc1Cl)OCC(=O)N1CCCc2ccccc21	-3	0	21*	8	4	0
COc1ccc(C(=O)/C=C/c2ccccc2C(F)(F)F)cc1	-2	-1	20*	6	2	0

Screening data (PubChem)
